Sampled rows, rich in hits. Any-hit rate of the full collection: about 4.1%.
DAX1 inh-1: DAX1 (NR0B1) inhibitors on StAR promoter, primary screen, cell-based, luminescence, SF-1 (NR5A1), full-length DAX-1. HEK293T StAR-luciferase reporter, SF-1/DAX-1 repression relief. AID 652010, 2013. inhibition, % at 6.8 µM. hit rate 1.1% among 370,000;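 active means inhibition above the mean over all tested compounds plus 3 SD, cut at about 3.6% in these data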;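 further: higher inhibition means more luminescence from relief of DAX-1 repression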
hcDAF-12 act: H. contortus DAF-12 nuclear receptor activators, primary screen, cell-based, luminescence, HEK293, lit1-tk-luc reporter; HEK293 hcDAF-12 lit1-tk-luc reporter; 0% DMSO, 100% Δ7-dafachronic acid; activation, % at 6.8 µM; hit rate 1.4% among 370,000; AID 652067, 2013;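 active means activation above the mean of all tested compounds plus 3 SD, cut at about 5.5% in these data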
DAX1 inh-2: DAX1 (NR0B1) inhibitors, primary screen, cell-based, HEK293, Gal4-DAX1, luciferase luminescence; Nuclear receptor subfamily 0 group B member 1 (Homo sapiens), P51843; HEK293 Gal4-DAX1 luciferase reporter; inhibition, % at 6.75 µM; hit rate 0.99% among 340,000; AID 504766, 2011;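 active means inhibition above the mean over all tested compounds plus 3 SD, cut at about 4.2% in these data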;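 further: inhibition shows as a rise in luminescence from relieved DAX1 repression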
Target sequence (P51843 207-470 limits assumed): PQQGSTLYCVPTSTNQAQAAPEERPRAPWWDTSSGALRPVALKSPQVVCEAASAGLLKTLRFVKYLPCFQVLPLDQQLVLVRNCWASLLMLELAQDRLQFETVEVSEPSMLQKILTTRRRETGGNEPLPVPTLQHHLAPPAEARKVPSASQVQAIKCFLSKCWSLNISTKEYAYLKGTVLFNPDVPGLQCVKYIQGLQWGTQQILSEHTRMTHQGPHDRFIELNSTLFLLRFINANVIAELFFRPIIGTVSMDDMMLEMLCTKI
hgDAF-12 ag: H. glycines DAF-12 receptor agonists, primary screen, cell-based, luminescence, HEK293, GAL4 fusion, UAS-luciferase | HEK293 GAL4-hgDAF12 UAS-luciferase reporter, agonist luminescence; normalized to butyrate control | activation, % at 6.8 µM | hit rate 1.8% among 370,000 | AID 687014, 2013;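 active means activation above a cutoff set at the mean of all screened compounds plus 3 SD, cut at about 10% in these data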
ssDAF12 agonist: S. stercoralis DAF-12 nuclear receptor activators, primary screen, cell-based, luminescence, HEK293, GRIP1 co-expression, lit1-tk-luc. Nuclear hormone receptor DAF-12 (Strongyloides stercoralis). HEK293 ssDAF-12/GRIP1 lit1-tk-luc reporter; % of 3 µM dafachronic acid response. activation, % at 6.8 µM. hit rate 1% among 370,000;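 active means activation above the mean over all tested compounds plus 3 SD, cut at about 0.9% in these data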
DAX1 inh confirm: DAX1 (NR0B1) inhibitors relieving SF-1 repression, confirmation, cell-based, luminescence, HEK293T, full-length DAX-1, SF-1 activated StAR promoter. shares compounds with DAX1 inh-1. HEK293T StAR-promoter luciferase reporter, SF-1/DAX-1 repression. inhibition, % at 6.8 µM. hit rate 87% among 2,400. AID 652134, 2013;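 active means inhibition above the average of every tested compound plus 3 SD, cut at about 3.8% in these data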
SF1 AF2mut Luc: StAR reporter signal changes without DAX1, counter-screen for DAX1 inhibitor project, cell-based, luminescence, AF-2 mutant SF-1, transactivation; shares compounds with DAX1 inh-1; HEK293 StAR-luciferase, SF-1 AF2 mutant; inhibition, % at 6.8 µM; hit rate 78% among 2,400; AID 652136, 2013;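 active means inhibition above the mean of all tested compounds plus 3 SD, cut at about 3% in these data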
LXRb hcDAF ctr: LXR agonists, Gal4 luciferase reporter, confirmation, counter-screen for hcDAF-12 agonist project, cell-based, luminescence, HEK293, H. contortus campaign. 3,400 tested, under 10 active. activation, % at 6.8 µM. HEK293 Gal4-LXR tk-luc reporter, 24 h; normalized: DMSO 0%, positive control 100%. shares compounds with hcDAF-12 act;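 active means mean percent activation of the reporter above a cutoff set as the average over tested compounds plus their standard deviation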
Target sequence (P55055 whole entry, looked up, the tested form may be a part): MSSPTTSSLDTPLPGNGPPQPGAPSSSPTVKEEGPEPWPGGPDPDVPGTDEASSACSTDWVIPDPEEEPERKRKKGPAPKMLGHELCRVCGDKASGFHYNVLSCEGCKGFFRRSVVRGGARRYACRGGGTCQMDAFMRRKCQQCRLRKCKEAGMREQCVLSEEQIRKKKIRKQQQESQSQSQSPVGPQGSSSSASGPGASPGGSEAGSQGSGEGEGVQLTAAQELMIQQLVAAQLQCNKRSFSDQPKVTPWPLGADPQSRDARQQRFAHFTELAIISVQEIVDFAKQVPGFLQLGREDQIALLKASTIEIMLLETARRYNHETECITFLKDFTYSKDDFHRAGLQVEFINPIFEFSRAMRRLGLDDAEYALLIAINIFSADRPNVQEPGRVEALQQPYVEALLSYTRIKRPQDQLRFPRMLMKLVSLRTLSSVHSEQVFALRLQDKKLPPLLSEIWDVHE
hcDAF12 ag: H. contortus DAF-12 receptor agonists, confirmation, cell-based, luminescence, HEK293, lit1-tk-luc, triplicate. shares compounds with hcDAF-12 act. HEK293 hcDAF-12 lit1-tk-luc reporter; % of Δ7-dafachronic acid response. activation, % at 6.8 µM. hit rate 61% among 3,400. AID 743032, 2013;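 active means mean activation across triplicate tests above the threshold derived from the earlier primary screen, cut at about 5.5% in these data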
hgDAF12 conf: H. glycines DAF-12 receptor agonists, confirmation, cell-based, luminescence, HEK293, GAL4-LBD fusion | shares compounds with hgDAF-12 ag | HEK293 GAL4-hgDAF12 luciferase reporter, agonist mode; percent of butyrate response | activation, % at 6.8 µM | hit rate 80% among 3,300 | AID 743050, 2013;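 active means mean activation over triplicate wells above the hit cutoff derived from the earlier primary screen, cut at about 11% in these data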
LXR ag 2: LXR agonists, Gal4 luciferase reporter, confirmation, counter-screen for hgDAF-12 agonist project, cell-based, luminescence, HEK293, H. glycines campaign; shares compounds with hgDAF-12 ag; 24 h; activation, % at 6.8 µM; 3,300 tested, under 10 active; AID 743051, 2013;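 active means mean activation of the triplicate above a set limit carried over from the primary screen, none filed active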
Large screens that a line does not name were inactive (follow-up assays come after a bar, where shown); ! = repeats disagree.

c1ccc(-c2ncc3c(ccc4ccccc43)n2)cc1	DAX1 inh-1 6.3, hcDAF-12 act 23, hgDAF-12 ag 17, ssDAF12 agonist 3.6 | DAX1 inh confirm 12 | SF1 AF2mut Luc 3.8 | hgDAF12 conf 17 | LXR ag 2 inactive
O=c1[nH]c(-c2ccccc2)cn1C1CCN(Cc2ccc(-c3nc4ccc(Br)cc4nc3-c3ccccc3)cc2)CC1	none (no result: DAX1 inh-2)
Cc1ccc(N/C=C/C(=O)c2cccs2)cc1C	DAX1 inh-1 6.7, hcDAF-12 act 20.8, hgDAF-12 ag 30.0, ssDAF12 agonist 2.6 (no result: DAX1 inh-2) | DAX1 inh confirm 18.3 | SF1 AF2mut Luc 6.0 | LXRb hcDAF ctr inactive | hcDAF12 ag 25.3 | hgDAF12 conf 18.0 | LXR ag 2 inactive
Cc1cccc(C)c1OCc1cc(C(=O)N2CCN(c3ccc(F)cc3)CC2)no1	DAX1 inh-1 5.9, hgDAF-12 ag 14.1 | DAX1 inh confirm 4.5 | SF1 AF2mut Luc 3.6 | hgDAF12 conf 14.7 | LXR ag 2 inactive
Cc1ccc(NC(=O)/C(Cl)=C/c2ccccc2)cc1C	DAX1 inh-1 7.0, hcDAF-12 act 9.7, hgDAF-12 ag 19.9, ssDAF12 agonist 1.0 | DAX1 inh confirm 19.5 | SF1 AF2mut Luc 8.2 | LXRb hcDAF ctr inactive | hcDAF12 ag 8.4 | hgDAF12 conf 21.4 | LXR ag 2 inactive
Cc1ccc(S(=O)(=O)NC(=O)ON=Cc2ccc3c(c2)OCO3)cc1	none (no result: DAX1 inh-2)
COc1ccc2oc(C(=O)Nc3nc(C)cs3)c(C)c2c1	DAX1 inh-1 6.9, hcDAF-12 act 9.9, hgDAF-12 ag 21, ssDAF12 agonist 1.1 | DAX1 inh confirm 10 | SF1 AF2mut Luc 6.6 | LXRb hcDAF ctr inactive | hcDAF12 ag 12 | hgDAF12 conf 20 | LXR ag 2 inactive
CNc1cc(-c2cccc(N(C)C)c2)ncn1	DAX1 inh-1 7.2, hgDAF-12 ag 18, ssDAF12 agonist 1.3 (no result: DAX1 inh-2) | DAX1 inh confirm 16 | SF1 AF2mut Luc 5.9 | hgDAF12 conf 15 | LXR ag 2 inactive
CC(=O)c1cc(C(=O)N2CCc3c([nH]c4ccccc34)C2CC(C)C)[nH]n1 (stereo not drawn)	none
Fc1cccc(/C=N/Nc2ccc3ccccc3n2)c1	DAX1 inh-1 6.7, hcDAF-12 act 11.6, hgDAF-12 ag 20.9, ssDAF12 agonist 1.7 | DAX1 inh confirm 16.3 | SF1 AF2mut Luc 6.6 | LXRb hcDAF ctr inactive | hcDAF12 ag 11.4 | hgDAF12 conf 19.7 | LXR ag 2 inactive
CCCCCCCCN1C(=O)N2Cc3cc(OC)ccc3C2CS1(=O)=O (stereo not drawn)	none (no result: DAX1 inh-2)
CC(=O)N(C)C[C@@H]1OCc2ccccc2-c2c(n(C)c3ccccc23)C(=O)N([C@@H](C)CO)C[C@@H]1C	none (no result: DAX1 inh-2)
Nc1ccc(S(N)(=O)=O)cc1	none
COc1ccc(-c2ccc(SCC(=O)N3CCOCC3)nn2)cc1	none
c1ccc(-c2csc(CN3CCCCC3)n2)cc1	DAX1 inh-1 5.3, hcDAF-12 act 7.1, hgDAF-12 ag 19, ssDAF12 agonist 0.9 | DAX1 inh confirm 8.2 | SF1 AF2mut Luc 4.8 | LXRb hcDAF ctr inactive | hcDAF12 ag 9.2 | hgDAF12 conf 18 | LXR ag 2 inactive
CCOC(=O)C1=CCC(c2cc3ccccc3[nH]2)NC1 (stereo not drawn)	DAX1 inh-1 5.7, hcDAF-12 act 8.0, hgDAF-12 ag 15.5, ssDAF12 agonist 1.1 (no result: DAX1 inh-2) | DAX1 inh confirm 8.9 | SF1 AF2mut Luc 5.0 | LXRb hcDAF ctr inactive | hcDAF12 ag 6.4 | hgDAF12 conf 19.1 | LXR ag 2 inactive
COc1cc2ccccc2cc1C(=O)NCC(c1cccs1)N(C)C (stereo not drawn)	DAX1 inh-1 10.3, hcDAF-12 act 6.4, hgDAF-12 ag 14.9 | DAX1 inh confirm 11.8 | SF1 AF2mut Luc 7.1 | hgDAF12 conf 15.6 | LXR ag 2 inactive
CCCNC(=O)Nc1ccc2c(c1)C(=O)N(C)[C@H]1CC[C@@H](CC(=O)OC)O[C@H]1CO2	none (no result: DAX1 inh-2)
COC(=O)C1CN(Cc2ccc(F)cc2)CCS(=O)(=O)N1Cc1cn(CCOC(C)=O)nn1 (stereo not drawn)	none (no result: DAX1 inh-2)
CCOc1ccc(/C=C\C(C)=N\O)cc1	DAX1 inh-1 4.9, hgDAF-12 ag 13.5 | DAX1 inh confirm 8.2 | SF1 AF2mut Luc 6.9 | hgDAF12 conf 13.4 | LXR ag 2 inactive
COc1cc(/C=C/C(=O)OCC(=O)Nc2cccc(F)c2)ccc1O	none
c1ccc(Nc2nc(-c3cccnc3)cs2)nc1	DAX1 inh-1 5.8, hcDAF-12 act 10.4, hgDAF-12 ag 17.9 | DAX1 inh confirm 7.5 | SF1 AF2mut Luc 6.3 | LXRb hcDAF ctr inactive | hcDAF12 ag 8.1 | hgDAF12 conf 20.2 | LXR ag 2 inactive
N#Cc1c(NC(=O)CSc2nnc(-c3ccccc3)o2)sc2c1CCCC2	none (no result: DAX1 inh-1, hcDAF-12 act, hgDAF-12 ag, ssDAF12 agonist)

High-throughput results from PubChem.
